# Shown are actives, neighbours in structure and some others; about 3.8% of the full set was active somewhere.
# GPR32 ag: qHTS for Agonists of Human Resolvin D1 Receptor DRV1; Probable G-protein coupled receptor 32 (Homo sapiens), O75388; CHO-K1 GPR32 beta-arrestin PathHunter luminescence, 90 min; zero percent set by DMSO-only wells; activation, % at 76.9 µM; actives 2.5% (n = 48,000); AID 1346428, 2018;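 active means activation of at least 60% and not above a set upper limit, about 1 call in 100 departs from these limits; inconclusive means activation of 40% to 60%, or above that upper limit; inactive means activation under 40%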; further: 0% is about no effect
# Target sequence (O75388 whole entry, looked up): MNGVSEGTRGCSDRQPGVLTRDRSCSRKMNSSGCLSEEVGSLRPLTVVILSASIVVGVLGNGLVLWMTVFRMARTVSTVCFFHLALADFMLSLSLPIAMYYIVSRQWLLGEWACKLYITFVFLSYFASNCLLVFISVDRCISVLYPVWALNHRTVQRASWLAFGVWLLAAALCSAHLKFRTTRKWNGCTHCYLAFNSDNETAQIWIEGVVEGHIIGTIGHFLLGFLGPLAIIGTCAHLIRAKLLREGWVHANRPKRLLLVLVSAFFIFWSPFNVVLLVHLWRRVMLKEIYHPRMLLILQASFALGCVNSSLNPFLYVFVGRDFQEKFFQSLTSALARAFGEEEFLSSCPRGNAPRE
#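 PathHunter beta-arrestin recruitment in CHO-K1 cells stably expressing ProLink-tagged GPR32. Cells were exposed to compound for 90 min at 37 C, then chemiluminescence was read after 1 h detection at ambient temperature; DMSO served as basal control.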
# B2AR arrestin ag: qHTS assay of beta-arrestin-biased ligands of beta2-adrenergic receptor: NCGC Sytravon Library Screen; HTLA Tango cells, beta-arrestin recruitment, luciferase luminescence, 18 h; 44,000 tested, under 10 active; Potency, µM (top dose mostly 46.1 µM), usual class: activators;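 further: potency means the concentration at half of the fitted maximal effect; 0% = DMSO and full agonism = EC100 isoproterenol or metaproterenol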
#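 Luminescence read-out: arrestin recruitment to recombinant beta2-AR releases tTA, inducing luciferase. Cells exposed 18 hr at 37 degrees C to up to 46 microM compound; %Activity from corrected signal, concentration-response curves classified by r2, magnitude and efficacy.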
# GALK inhibitor: qHTS Assay for Inhibitors of Human Galactokinase (GALK): NCGC Sytravon Library Screen | Potency, µM (doses to about 57.5 µM), without a hit: at the top dose activity, negative = inhibition, actives largely listed as inhibitors | AID 1347072, 2019 | recombinant GALK, Kinase-Glo ATP luminescence, 1 h | P51570 | 44,000 tested, under 10 active;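 further: plate controls were full GALK reaction for no effect and reaction lacking GALK for full effect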
#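 5 nM GALK with 35 µM ATP and 100 µM galactose in HEPES pH 8.0, MgCl2, NaCl, DTT, BSA; 1 h RT reaction, remaining ATP detected by Kinase-Glo Plus luminescence after 10 min; qHTS concentration series.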
# PTAP-TSG101 blk: qHTS Validation Assay for Inhibitors of HIV-1 Budding by Blocking the Interaction of PTAP/TSG101: Sytravon Library Screen; Potency, µM (series often up to 115 µM), usual class: inhibitors; AID 1347069, 2019; 44,000 tested, under 10 active; Tumor susceptibility gene 101 protein (Homo sapiens), Q99816; Fluorescence polarization, FITC-PTAP peptide/Tsg101, 20 min; further: potency means the concentration at half of the fitted maximal effect; 0% is about no effect
#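 Compounds pinned into 10 uM Tsg101 binding domain, then 50 nM FITC-PTAP peptide added in pH 7.5 HEPES buffer; FP read after 20 min, room temperature. Total S+P intensity flags fluorescent compounds; active cut-off <25 µM, efficacy <60%.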
# NTMT1 inh: Primary qHTS for Inhibitors of N-terminal methyltransferase 1 (NTMT1): MTaseGlo Assay | N-terminal Xaa-Pro-Lys N-methyltransferase 1 (Homo sapiens), Q9BV86 | NTMT1 MTase-Glo SAH luminescence, purified enzyme | Potency, µM (series often up to 114 µM), inactives show top-dose activity change, negative = inhibition, actives largely listed as inhibitors | actives 2.5% (n = 59,000) | AID 1645870, 2021;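 further: potency means the concentration at half of the fitted maximal effect; plate controls were DMSO vehicle for no effect and no enzyme for full effect; nearly all actives have a fitted effect of over 65% in size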
# Target sequence (Q9BV86 whole entry, looked up): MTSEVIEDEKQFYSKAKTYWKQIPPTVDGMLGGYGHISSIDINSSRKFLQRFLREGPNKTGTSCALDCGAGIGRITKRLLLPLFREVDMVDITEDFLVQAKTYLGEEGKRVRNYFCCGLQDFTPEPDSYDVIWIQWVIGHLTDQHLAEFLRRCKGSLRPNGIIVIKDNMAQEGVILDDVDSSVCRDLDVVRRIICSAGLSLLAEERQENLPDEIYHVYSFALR
# OvCa metastasis: Primary qHTS assay for Inhibitors of ovarian cancer metastasis using an organotypic tumor microenvironment (TME) model; AID 1963576, 2024; SKOV3ip1-GFP adhesion/invasion on 3D omental model, fluorescence; actives 0.1% (n = 46,000); Potency, µM (top dose mostly 45.8 µM), for inactives: at the top dose activity change, negative = inhibition, actives largely listed as inhibitors;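 further: potency means the concentration at half of the fitted maximal effect; plate controls were DMSO wells for no effect and tomatine positive control wells for full effect; nearly all actives have a fitted effect of over 65% in size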
#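 qHTS, 4-pt dose (0.36-46 umol/L); SKOV3ip1-GFP, 1,200 cells/well, no FBS; primary omental fibroblast/mesothelial co-culture 48 h pre-grown; 2 h RT + 16 h 37 C; PBS wash, 4% PFA; GFP count 488/509 nm.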
# Numbers without * were called inactive; i = inactive; ? = inconclusive; nt = no result given; ! = not confirmed by another sample; [ ] = another dose, or the depositor's remark. Unless noted, the call rests on the fitted dose curve; in most records, active means well fitted curve in the direction sought with a large enough effect; inconclusive means small, poorly fitted or top-dose-only effect, or another doubt; inactive means no such curve, though single readings can be large; an effect the other way counts as inactive or inconclusive.
SMILES,GPR32 ag,B2AR arrestin ag,GALK inhibitor,PTAP-TSG101 blk,NTMT1 inh,OvCa metastasis
COc1cccc(OCc2cc(=O)n3c(-c4ccccc4)csc3n2)c1,121*,?,-8%,i,-6%,20%
Cc1ccc(NC(=O)Cn2cc(S(=O)(=O)c3ccc(F)cc3)c(=O)c3cc4c(cc32)OCO4)cc1,3,i,-11%,i,-2%,i
CC(C)c1ccc(NC(=O)C2(C)Cc3ccccc3C(=O)O2)cc1 (stereo unspecified),79*,i,-2%,i,-5%,7%
O=C(Nc1cccc(C(F)(F)F)c1)C1CCN(c2nnc(-n3cccc3)s2)CC1,94*,i,1%,i,5%,-2%
Nc1c(-c2nc(-c3ccc4c(c3)OCO4)cs2)c2ccccn2c1C(=O)c1ccccc1,17,i,-1%,i,5%,-5%
Cc1ccc(C(C)C)c(OCCSc2nc(-c3cccs3)nc3cc(=O)[nH]n23)c1,-2,i,-4%,i,nt,?
c1ccc(CNc2nc(NCc3ccccc3)c3ccccc3n2)cc1,nt,nt,nt,nt,45µM*!,-3%
COc1cc(-c2noc(C3CC(=O)N(c4cc(C)ccc4C)C3)n2)cc(OC)c1OC (stereo unspecified),76*,i,0%,i,-14%,0%
Nc1c(-c2ccncc2)cc[nH]c1=O,nt,nt,nt,nt,79µM*,nt
CC(C)(C)c1ccc(CN2CCN(C(c3ccccc3)c3ccc(Cl)cc3)CC2)cc1 (stereo unspecified),nt,nt,nt,nt,-5%[57.5 µM],nt
COc1ccc(-c2nc(CN3CCC(C(=O)NCCCN4CCN(c5ccccc5F)CC4)CC3)c(C)o2)cc1OC,-29,i,9%,i,-18%,7.1µM*
Cc1ccc(/C=C/C(=O)Nc2ccc3nc(N4CCC(C)CC4)cc(C)c3c2)cc1,-8,i,6%,i,89µM*,6%
CC1CCCN(CCCNC(=O)c2cc3c(Cl)nc4ccccc4c3s2)C1 (stereo unspecified),-3,i,1%,i,?,-6%
CCCCC(C)(C)[C@H](O)C=C[C@H]1[C@H](O)CC(=O)[C@H]1CC=CCCCC(=O)O,nt,nt,nt,nt,50µM*,-15%
Cc1ccc(-n2ncc3c(N4CCN(C)CC4)ncnc32)cc1,45,i,0%,i,-1%,-2%
COc1ccc(CNc2n[nH]c(-c3ccco3)n2)cc1OC,0,i,2%,i,-24%,5%
O=C(CN1C(=O)COc2ccc(Cl)cc21)Nc1cccc(F)c1,-13,i,-4%,i,-16%,-5%
Cc1cccc(N2CCN(C(=O)C3CCN(C(=O)c4cc5sccc5n4C)CC3)CC2C)c1 (stereo unspecified),38,i,6%,i,-1%,i
Cc1nc(NC(=O)N2CCCC2C(N)=O)sc1-c1csc(C(C)(C)C)n1 (stereo unspecified),nt,nt,nt,nt,-4%[57.5 µM],nt
O=C(O)c1ccc2c(c1)C(=O)N([C@]1(C(=O)O)C[C@H]1c1ccccc1)C2=O,nt,nt,nt,nt,9%[57.5 µM],nt
CCCCCC(O)CCCC(=O)O (stereo unspecified),5,nt,nt,nt,nt,nt
Cc1oc(-c2cccc(Cl)c2)nc1CN1CCC(C(=O)NCCCN2CCN(c3ccccc3F)CC2)CC1,-4,i,7%,i,-6%,0%
CCc1ccc(NC(=O)CN2C(=O)CCSc3ccccc32)cc1,63*,i,6%,i,6%,9%
Cc1cccc(NC(=O)CS(=O)(=O)c2cccc3nsnc23)c1,9,i,-1%,i,-2%,-1%
COc1cc(C2CC(=O)c3c([nH]c(C(=O)OC4CCCC4)c3C)C2)cc(OC)c1OC (stereo unspecified),31,i,-3%,i,-5%,1%
SMILES,GPR32 ag,B2AR arrestin ag,GALK inhibitor,PTAP-TSG101 blk,NTMT1 inh,OvCa metastasis
COc1ccc(-c2coc3cc(O)cc(O)c3c2=O)cc1,nt,nt,nt,nt,-34%[57.5 µM],14%
Cn1cncc1[C@@](N)(c1ccc(Cl)cc1)c1ccc2c(c1)c(-c1cccc(Cl)c1)cc(=O)n2C,nt,nt,nt,nt,22µM*!,-2%
CCC(C(=O)NCc1ccco1)n1nc(C)c2c(C)n(-c3ccc(C)cc3)nc2c1=O (stereo unspecified),16,i,0%,i,4%,2%
CCOc1ccc(NC(=O)N2CC3CCCN3c3ccccc32)cc1 (stereo unspecified),-4,i,0%,i,-2%,i
COc1ccc2[nH]cc(CCNC(=O)Nc3c(C)cccc3C)c2c1,32,i,1%,i,-4%,-10%
O=C(Nc1ccc2nc(SCc3ccccc3)sc2c1)c1ccccc1F,27,i,5%,i,-3%,-4%
NC(=NCCCCCCN=C(N)N=C(N)Nc1ccc(Cl)cc1)N=C(N)Nc1ccc(Cl)cc1,nt,nt,nt,nt,35µM*!,-9%
CCCN(CCC)S(=O)(=O)c1ccc(C(=O)Nc2cccc(-c3nc4ccccc4[nH]3)c2)cc1,-13,i,2%,i,-15%,?
CCOc1ccc(OCC)c(Nc2nc3ccccc3c3nnc(C)n23)c1,-9,i,0%,i,9%,i
Cc1ccccc1OCc1cc(=O)n2c(-c3ccccc3)csc2n1,32,i,-1%,i,18%,-30%
Cc1cccc(CNc2ncnc3ccc(-c4cccnc4)cc23)c1,nt,nt,nt,nt,-10%,nt
COc1ccc(OCC(=O)Nc2cc(-c3ccccc3F)nn2-c2ccccc2)cc1,91*,i,0%,i,-1%,-11%
COc1ccc(C(=O)NCCc2csc(-c3ccc(Cl)cc3)n2)c(OC)c1,70*,i,-1%,i,?,6%
CC[N+](CC)(CC)CCOc1cccc(OCC[N+](CC)(CC)CC)c1OCC[N+](CC)(CC)CC,-7,nt,nt,nt,8.9µM*!,21%
CCOCCn1ccc2c(OCC(=O)Nc3cccc(F)c3)cccc2c1=O,77*,i,-4%,i,13%,5%

# Compound activity (PubChem BioAssay)
